Data reported in PubChem BioAssay AID1159580 (chemical genetic matrix, 2015).
Among all 5,500 compounds or so, about 2,000 (36%) were called active. About 18% were inconclusive and are not listed. Cut-off read from the data, not from the text of the source: active = normalized growth mostly below about 0.91 (no sharp cut-off); inconclusive = no clear call, values can overlap the other calls; inactive = mostly above about 0.92. The list shows a part of the results.

Assay: chemical genetic growth profiling, strain panel (AID 1159580);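 note: tested at 20 µM; growth read once vehicle control cultures reached saturation at 30 °C; 1 = growth at the plate median or of vehicle wells; lower values mean less growth of the strain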
Conditions: S. cerevisiae deletion strains, growth OD
[1] = locus YAL013W, strain DEP1, hits give low values
[2] = locus YAL040C, strain CLN3, hits give low values
[3] = locus YCL061C, strain MRC1 (second series), hits give low values
[4] = locus YDR363W, strain ESC2, hits give low values
[5] = locus YER002W, strain NOP16, hits give low values
[6] = locus YMR263W, strain SAP30, hits give low values
[7] = locus YNL175C, strain NOP13, hits give low values
[8] = locus YNL197C, strain WHI3, hits give low values
[9] = locus YNL224C, strain SQS1, hits give low values
[10] = locus YOR083W, strain WHI5 (second series), hits give low values
[11] = locus YGR078C, strain PAC10, hits give low values
[12] = locus YNL322C, strain KRE1, hits give low values

Measured: normalized growth

NC(Cc1ccc(O)c(O)c1)C(=O)O (configuration not stated)
inactive: [1] 0.997 | [2] 1.02 | [3] 0.977 | locus YDR150W, strain NUM1, hits give low values 0.955 | [4] 1.02 | [5] 1.01 | [6] 1.01 | [7] 1.01 | [8] 1.03 | [9] 1.01 | [10] 0.97

C[C@H](Cc1ccc(O)c(O)c1)[C@@H](C)Cc1ccc(O)c(O)c1
inactive: [2] 1.07 | [5] 0.979 | [11] 0.986 | locus YNL153C, strain GIM3, hits give low values 0.863 | [7] 0.946 | [8] 0.969 | [9] 0.966 | [10] 0.925
active: [1] 0.783 | [3] 0.811 | [4] 0.745 | [12] 0.478 | locus YPL055C, strain LGE1, hits give low values 0.77 | locus YPL241C, strain CIN2, hits give low values 0.578

CC(Cc1ccc(O)c(O)c1)C(C)Cc1ccc(O)c(O)c1 (configuration not stated)
inactive: locus YBR021W, strain FUR4, hits give low values 0.952 | locus YCL029C, strain bik1, hits give low values 0.916 | locus YDL185W, strain tfp1, hits give low values 0.995 | locus YDR101C, strain arx1, hits give low values 0.939 | locus YDR318W, strain mcm21, hits give low values 0.955 | locus YER110C, hits give low values 0.988 | locus YER167W, strain BCK2, hits give low values 0.957 | locus YGL078C, strain dbp3, hits give low values 0.999 | locus YGR252W, strain gcn5, hits give low values 0.792 | locus YHR094C, strain hxt1, hits give low values 1.01 | locus YHR200W, strain rpn10, hits give low values 0.964 | locus YIL125W, strain kgd1, hits give low values 1 | locus YJL168C, strain set2, hits give low values 0.983 | locus YKL009W, strain mrt4, hits give low values 0.993 | locus YKL068W, hits give low values 1.01 | locus YKL085W, strain MDH1 (second series), hits give low values 0.992 | locus YKL085W, strain MDH1, hits give low values 0.992 | locus YLR102C, strain apc9, hits give low values 1.01 | locus YLR262C, strain YPT6, hits give low values 0.616 | locus YLR371W, strain rom2, hits give low values 0.919 | locus YML032C, strain rad52, hits give low values 0.927 | locus YML124C, strain tub3, hits give low values 0.979 | locus YMR078C, strain ctf18, hits give low values 0.973 | locus YMR223W, strain ubp8, hits give low values 0.91 | locus YMR307W, strain GAS1, hits give low values 0.691 | locus YNL250W, strain rad50, hits give low values 1.03 | locus YNL271C, strain bni1, hits give low values 0.997 | locus YNL298W, strain CLA4, hits give low values 0.981 | locus YNR052C, strain pop2, hits give low values 0.927 | locus YOL012C, strain htz1 0.299 | locus YOL147C, strain pex11, hits give low values 0.936 | locus YOR136W, strain idh2, hits give low values 1.01 | locus YOR144C, strain elg1, hits give low values 0.95 | locus YOR316C, strain cot1, hits give low values 0.999 | locus YPR119W, strain clb2, hits give low values 1.01 | locus YPR141C, strain kar3, hits give low values 1.01 | locus YPR163C, strain tif3, hits give low values 0.982 | locus YPR167C, strain met16, hits give low values 0.952
active: [1] 0.625 | locus YBR229C, strain ROT2, hits give low values 0.909 | locus YDL035C, strain GPR1, hits give low values 0.774 | locus YDL074C, strain BRE1, hits give low values 0.48 | locus YDL101C, strain DUN1, hits give low values 0.522 | locus YDL192W, strain arf1, hits give low values 0.896 | locus YDR162C, strain NBP2, hits give low values 0.428 | locus YDR388W, hits give low values 0.895 | locus YDR502C, strain sam2, hits give low values 0.813 | locus YEL061C, strain CIN8, hits give low values 0.681 | locus YER155C, strain BEM2, hits give low values 0.756 | locus YGL086W, strain mad1, hits give low values 0.909 | locus YGL248W, strain PDE1, hits give low values 0.814 | [11] 0.818 | locus YGR135W, strain pre9, hits give low values 0.854 | locus YGR229C, strain SMI1, hits give low values 0.419 | locus YHR030C, strain SLT2, hits give low values 0.87 | locus YHR079C, strain IRE1 (second series), hits give low values 0.904 | locus YHR129C, strain ARP1, hits give low values 0.73 | locus YIL066C, strain RNR3, hits give low values 0.61 | locus YIL073C, strain SPO22, hits give low values 0.499 | locus YIR030C, strain dcg1, hits give low values 0.903 | locus YJL095W, strain BCK1, hits give low values 0.113 | locus YJL134W, strain LCB3, hits give low values 0.909 | locus YJL187C, strain SWE1 (second series), hits give low values 0.621 | locus YJR043C, strain POL32, hits give low values 0.425 | locus YKR001C, strain vps1, hits give low values 0.882 | locus YLR039C, strain RIC1, hits give low values 0.293 | locus YLR058C, strain SHM2, hits give low values 0.643 | locus YLR268W, strain sec22, hits give low values 0.853 | locus YLR330W, strain CHS5, hits give low values 0.82 | locus YLR342W, strain FKS1 (second series), hits give low values 0.645 | locus YLR418C, strain cdc73, hits give low values 0.673 | locus YML016C, strain PPZ1, hits give low values 0.746 | [6] 0.455 | locus YNL067W, strain RPL9B, hits give low values 0.726 | locus YNL128W, strain TEP1, hits give low values 0.816 | locus YNL233W, strain BNI4, hits give low values 0.849 | locus YNL307C, strain MCK1, hits give low values 0.899 | [12] 0.522 | locus YOR061W, strain CKA2, hits give low values 0.871 | locus YOR069W, strain VPS5, hits give low values 0.858 | locus YOR184W, strain ser1, hits give low values 0.784 | strain wtn01, hits give low values 0.892
